Results taken from PubChem BioAssay (NCATS).
Results filed as inconclusive are left out. Calls of active or inactive are those of the source. Unless noted, calls come from the whole dose curve; as a rule, active = well fitted curve in either direction with a large enough effect (not every such curve was filed as active); inconclusive = small, poorly fitted or top-dose-only effect, or another doubt; inactive = flat fitted curve, though single readings scatter.

Key:
[1] = AP1 Signaling Pathway (AID 357); conditions: ME-180 AP-1-bla reporter, EGF-induced, beta-lactamase ratio, 5 h; at 17.2 µM (top of the series) unless noted;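 note: ME-180 reporter cells stimulated with EGF at its EC50 level; % is set by controls: 0 for no effect and ±100 for the full control effect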
How it was run: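 First, ME-180 AP-1-bla cells were cultured overnight at 37 °C in low-serum Opti-MEM. Next, titrated compounds with EC50 EGF were incubated 5 hours. Finally, CCF4 was added for 2.5 hours and the 460/530 nm ratio recorded.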

[2] = NFAT Signaling Pathway (AID 444); conditions: Jurkat NFAT-bla M1, carbachol, beta-lactamase ratio, 5 h; at 17.2 µM (top of the series) unless noted;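 note: carbachol stimulus at about its EC50 of 1 µM final; % is set by controls: 0 for no effect and ±100 for the full control effect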
How it was run: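 Jurkat cells carrying an NFAT-driven β-lactamase reporter and co-transfected muscarinic M1 receptor were treated with compound plus carbachol (1 uM final, an EC50 level) for 5 h at 37 °C. CCF4 loading followed for 1 h at RT; 460/530 nm ratio gave %activity.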

[3] = Stat Signaling Pathway (AID 446); conditions: ME-180 (cervical carcinoma) SIE beta-lactamase reporter, IL-6 stimulated, 5 h; at 17.2 µM (top of the series) unless noted;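 note: ME-180 cervical cancer cells given 40 pM IL-6 alongside compound; SIE-controlled beta-lactamase reporter measured as 460/530 nm FRET emission ratio; % is set by controls: 0 for no effect and ±100 for the full control effect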
How it was run: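 Emission at 460 and 530 nm (excitation 405 nm) reports SIE-controlled beta-lactamase in ME-180 cells. Cells received compound with 40 pM IL-6 for 5 hrs at 37 C; data scaled between 300 pM IL-6 and 125 nM JAK-inhibitor controls.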

[4] = biological target: Glucocorticoid receptor (Homo sapiens) (UniProt P04150); experiment: GR-GFP Redistribution (AID 450;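 active = compounds whose dose series gives a full or clear partial fitted curve of increased nuclear translocation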; note: potency is the fitted concentration of half-maximal effect); conditions: U2OS GR-GFP nuclear translocation, laser cytometry, 2 h; series mostly up to 20.6 µM
Chain of Glucocorticoid receptor (Homo sapiens) (P04150 whole entry, looked up): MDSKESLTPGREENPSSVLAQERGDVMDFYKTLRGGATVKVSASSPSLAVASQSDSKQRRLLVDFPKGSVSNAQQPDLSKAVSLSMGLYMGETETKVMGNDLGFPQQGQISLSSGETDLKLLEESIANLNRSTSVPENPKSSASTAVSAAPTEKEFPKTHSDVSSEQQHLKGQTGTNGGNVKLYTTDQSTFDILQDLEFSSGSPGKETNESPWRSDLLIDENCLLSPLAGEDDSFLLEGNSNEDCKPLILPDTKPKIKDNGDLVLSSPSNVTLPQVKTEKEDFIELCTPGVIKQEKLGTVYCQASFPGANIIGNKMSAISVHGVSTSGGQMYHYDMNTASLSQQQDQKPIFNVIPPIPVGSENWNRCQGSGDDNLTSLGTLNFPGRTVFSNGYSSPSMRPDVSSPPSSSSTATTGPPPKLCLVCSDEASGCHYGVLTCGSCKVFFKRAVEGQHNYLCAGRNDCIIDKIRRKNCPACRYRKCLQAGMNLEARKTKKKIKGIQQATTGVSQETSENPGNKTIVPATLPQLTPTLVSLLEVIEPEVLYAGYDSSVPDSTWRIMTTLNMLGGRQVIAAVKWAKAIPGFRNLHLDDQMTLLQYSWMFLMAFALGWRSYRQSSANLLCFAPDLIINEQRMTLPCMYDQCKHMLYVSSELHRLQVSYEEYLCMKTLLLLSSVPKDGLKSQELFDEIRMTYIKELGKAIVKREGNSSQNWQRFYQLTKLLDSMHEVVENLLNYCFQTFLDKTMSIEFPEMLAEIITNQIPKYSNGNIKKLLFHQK

Cc1nc(NS(=O)(=O)c2ccccc2)sc1NC(=O)OCCN(C)C
inactive: activity change, negative = inhibition [1] -8.74% | activity change, negative = inhibition [2] 13.4% | activity, negative = inhibition [3] 0.248% | Potency [4] > 20.6 µM

COC(=O)c1ccccc1N1C(=O)[C@@H]2C(c3ccc(Br)cc3)=NO[C@@H]2C1=O
inactive: activity change, negative = inhibition [1] 11.9% | activity change, negative = inhibition [2] 19.8% | activity, negative = inhibition [3] 7.92% | Potency [4] > 20.6 µM

CSc1nncc(=O)[nH]1
inactive: activity change, negative = inhibition [1] 16.2% | activity change, negative = inhibition [2] 0.69% | activity, negative = inhibition [3] -3.78% | Potency [4] > 20.6 µM

Cc1cc(O)c(C(C)C)cc1N=C1CSC(=O)N1
inactive: activity change, negative = inhibition [1] -11.9% | activity change, negative = inhibition [2] -9.06% | activity, negative = inhibition [3] -6.54% | Potency [4] > 20.6 µM

CCCNC1=C(C)C(=O)CC1
inactive: activity change, negative = inhibition [1] 11.1% | activity change, negative = inhibition [2] -5.45% | activity, negative = inhibition [3] 0.709% | Potency [4] > 20.6 µM

CCc1cc(=O)oc2cc(C)c(CN3CCCC3)c(O)c12
inactive: activity change, negative = inhibition [1] -8.92% | activity change, negative = inhibition [2] -9.64% | activity, negative = inhibition [3] -10.7% | Potency [4] > 20.6 µM

C=C(C)Cn1c(-c2ccc(OC)cc2)nc2ccccc21
inactive: activity change, negative = inhibition [1] -23.2% | activity change, negative = inhibition [2] 3.93% | activity, negative = inhibition [3] 5.37% | Potency [4] > 20.6 µM

CC1(C)Cc2[nH]c(=S)c(C#N)cc2CO1
inactive: activity change, negative = inhibition [1] 8.31% | activity change, negative = inhibition [2] -8.3% | activity, negative = inhibition [3] 27.9% | Potency [4] > 20.6 µM

CCCCCCOC(=O)CCn1[nH]c(=O)c2ccccc2c1=O
inactive: activity change, negative = inhibition [1] 13% | activity change, negative = inhibition [2] 7.42% | activity, negative = inhibition [3] -5.61% | Potency [4] > 20.6 µM

Cc1cc(C)n(Cc2ccc(C(=O)NCCC3=CCCCC3)o2)n1
inactive: activity change, negative = inhibition [1] -15.1% | activity change, negative = inhibition [2] -1.94% | activity, negative = inhibition [3] 1.51% | Potency [4] > 20.6 µM

Cc1[nH]nc(-c2ccc(O)cc2O)c1Oc1ccccc1
inactive: activity change, negative = inhibition [1] -8.71% | activity change, negative = inhibition [2] -25.7% | activity, negative = inhibition [3] -21.9% | Potency [4] > 20.6 µM

CCCOc1ccc(/C(O)=C2/C(=O)C(=O)N(CCCn3ccnc3)C2c2cccs2)cc1 (centres undefined)
inactive: activity change, negative = inhibition [1] -14.1% | activity change, negative = inhibition [2] 2.88% | activity, negative = inhibition [3] 6% | Potency [4] > 20.6 µM

O=c1[nH]c2cnccc2n1-c1ccccc1
inactive: activity change, negative = inhibition [1] -12.9% | activity change, negative = inhibition [2] -4.82% | activity, negative = inhibition [3] 1.57% | Potency [4] > 20.6 µM

O=C(OCCCN1CCCC1)C1(c2ccccc2)CCCC1
active: activity change, negative = inhibition [2] -82.8%
inactive: activity change, negative = inhibition [1] 14.4% | activity, negative = inhibition [3] 13.7% | Potency [4] > 20.6 µM

CC(C)Cc1nc(N2CCOCC2)c(C#N)c2c1COC(C)(C)C2
inactive: activity change, negative = inhibition [1] 0.834% | activity change, negative = inhibition [2] -9.76% | activity, negative = inhibition [3] 4.57% | Potency [4] > 20.6 µM

CC(=O)Nc1ccc(OC(=O)CC2SC(=O)NC2=O)cc1 (centres undefined)
inactive: activity change, negative = inhibition [1] 6.63% | activity change, negative = inhibition [2] 11.3% | activity, negative = inhibition [3] 5.85% | Potency [4] > 20.6 µM
